PubChem BioAssay AID1159580 (chemical genetic matrix, 2015)
About 2,000 (36%) of roughly 5,500 compounds were called active. Another 18% or so got no clear call; they are omitted. Rule as the data show it: active = normalized growth mostly below about 0.91 (no sharp cut-off); inconclusive = no clear call, values can overlap the other calls; inactive = mostly above about 0.92. Some of the results follow.

Assay: chemical genetic growth profiling, strain panel (AID 1159580);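 also: tested at 20 µM; growth read once vehicle control cultures reached saturation at 30 °C; 1 = growth at the plate median or of vehicle wells; lower values mean less growth of the strain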
Conditions: S. cerevisiae deletion strains, growth OD

Measured: normalized growth

CC(C)C(C)/C=C/C(C)[C@H]1CCC2C3=CCC4CC(=O)CC[C@]4(C)C3CC[C@@]21C (some centres not stated)
inactive: locus YAL013W, strain DEP1, stronger effect = lower value 1.04 | locus YAL021C, strain ccr4, stronger effect = lower value 0.999 | locus YAL026C, strain drs2, stronger effect = lower value 1 | locus YAL030W, strain snc1, stronger effect = lower value 1 | locus YBL061C, strain skt5, stronger effect = lower value 1 | locus YBR009C, strain hhf1, stronger effect = lower value 0.981 | locus YBR021W, strain FUR4, stronger effect = lower value 1 | locus YBR023C, strain chs3, stronger effect = lower value 0.995 | locus YBR171W, strain sec66, stronger effect = lower value 0.986 | locus YBR229C, strain ROT2, stronger effect = lower value 1.02 | locus YBR231C, strain swc5, stronger effect = lower value 1.03 | locus YBR279W, strain paf1, stronger effect = lower value 1 | locus YCL011C, strain gbp2, stronger effect = lower value 1.01 | locus YCL016C, strain dcc1, stronger effect = lower value 1.01 | locus YCL029C, strain bik1, stronger effect = lower value 1.02 | locus YCL061C, strain MRC1, stronger effect = lower value 1.01 | locus YCL069W, strain vba3, stronger effect = lower value 0.996 | locus YCR088W, strain abp1, stronger effect = lower value 1 | locus YDL005C, strain med2, stronger effect = lower value 1 | locus YDL035C, strain GPR1, stronger effect = lower value 0.992 | locus YDL040C, strain nat1, stronger effect = lower value 1 | locus YDL074C, strain BRE1, stronger effect = lower value 1 | locus YDL101C, strain DUN1, stronger effect = lower value 1.01 | locus YDL185W, strain tfp1, stronger effect = lower value 1.01 | locus YDL192W, strain arf1, stronger effect = lower value 0.996 | locus YDR001C, strain nth1, stronger effect = lower value 1 | locus YDR069C, strain doa4, stronger effect = lower value 0.997 | locus YDR101C, strain arx1, stronger effect = lower value 1.03 | locus YDR137W, strain rgp1, stronger effect = lower value 0.927 | locus YDR150W, strain NUM1, stronger effect = lower value 1.02 | locus YDR159W, strain sac3, stronger effect = lower value 1 | locus YDR162C, strain NBP2, stronger effect = lower value 0.97 | locus YDR195W, strain ref2 0.928 | locus YDR297W, strain sur2, stronger effect = lower value 1 | locus YDR318W, strain mcm21, stronger effect = lower value 1.01 | locus YDR334W, strain swr1, stronger effect = lower value 1 | locus YDR335W, strain msn5, stronger effect = lower value 1.01 | locus YDR388W, stronger effect = lower value 1.01 | locus YDR392W, strain spt3, stronger effect = lower value 0.941 | locus YDR502C, strain sam2, stronger effect = lower value 0.999 | locus YEL003W, strain gim4, stronger effect = lower value 1.01 | locus YEL037C, strain rad23, stronger effect = lower value 1 | locus YEL061C, strain CIN8 (second series), stronger effect = lower value 1.01 | locus YEL061C, strain CIN8, stronger effect = lower value 1.01 | locus YER015W, strain faa2, stronger effect = lower value 1 | locus YER016W, strain bim1, stronger effect = lower value 1 | locus YER110C, stronger effect = lower value 1.01 | locus YER111C, strain swi4, stronger effect = lower value 1 | locus YER155C, strain BEM2 (second series), stronger effect = lower value 0.984 | locus YER155C, strain BEM2, stronger effect = lower value 1.03 | locus YER167W, strain BCK2, stronger effect = lower value 1.03 | locus YFR010W, strain ubp6, stronger effect = lower value 1.01 | locus YGL078C, strain dbp3, stronger effect = lower value 0.98 | locus YGL086W, strain mad1, stronger effect = lower value 1 | locus YGL167C, strain pmr1, stronger effect = lower value 0.995 | locus YGL173C, strain kem1, stronger effect = lower value 0.995 | locus YGL227W, strain vid30, stronger effect = lower value 1 | locus YGL240W, strain doc1, stronger effect = lower value 0.999 | locus YGL248W, strain PDE1, stronger effect = lower value 1.01 | locus YGL253W, strain hxk2, stronger effect = lower value 1.01 | locus YGR078C, strain PAC10, stronger effect = lower value 1.01 | locus YGR135W, strain pre9, stronger effect = lower value 1 | locus YGR252W, strain gcn5, stronger effect = lower value 0.985 | locus YHR013C, strain ard1, stronger effect = lower value 0.968 | locus YHR027C, strain rpn1, stronger effect = lower value 1.01 | locus YHR030C, strain SLT2, stronger effect = lower value 1.03 | locus YHR079C, strain IRE1 (second series), stronger effect = lower value 1.01 | locus YHR094C, strain hxt1, stronger effect = lower value 1.02 | locus YHR129C, strain ARP1, stronger effect = lower value 1.02 | locus YHR142W, strain chs7, stronger effect = lower value 1 | locus YHR200W, strain rpn10, stronger effect = lower value 1.01 | locus YIL066C, strain RNR3, stronger effect = lower value 1.01 | locus YIL073C, strain SPO22, stronger effect = lower value 1.02 | locus YIL125W, strain kgd1, stronger effect = lower value 1.01 | locus YIR030C, strain dcg1, stronger effect = lower value 1.02 | locus YJL092W, strain hpr5, stronger effect = lower value 1.01 | locus YJL095W, strain BCK1 (second series), stronger effect = lower value 1.01 | locus YJL095W, strain BCK1, stronger effect = lower value 1.02 | locus YJL115W, strain asf1, stronger effect = lower value 0.99 | locus YJL129C, strain trk1, stronger effect = lower value 0.998 | locus YJL134W, strain LCB3, stronger effect = lower value 1.02 | locus YJL154C, strain vps35, stronger effect = lower value 1.01 | locus YJL164C, strain tpk1, stronger effect = lower value 0.998 | locus YJL166W, strain qcr8, stronger effect = lower value 1.01 | locus YJL168C, strain set2, stronger effect = lower value 1 | locus YJL187C, strain SWE1 (second series), stronger effect = lower value 1.01 | locus YJL187C, strain SWE1, stronger effect = lower value 1 | locus YJR043C, strain POL32, stronger effect = lower value 1.02 | locus YJR075W, strain HOC1, stronger effect = lower value 1.03 | locus YKL009W, strain mrt4, stronger effect = lower value 0.95 | locus YKL068W, stronger effect = lower value 1.01 | locus YKL085W, strain MDH1 (second series), stronger effect = lower value 1.02 | locus YKL085W, strain MDH1, stronger effect = lower value 1.02 | locus YKL160W, strain elf1, stronger effect = lower value 1.01 | locus YKR001C, strain vps1, stronger effect = lower value 1.01 | locus YKR026C, strain gcn3, stronger effect = lower value 0.971 | locus YKR091W, strain srl3, stronger effect = lower value 1.01 | locus YLL001W, strain dnm1, stronger effect = lower value 0.997 | locus YLL026W, stronger effect = lower value 1 | locus YLL041C, strain sdh2, stronger effect = lower value 1 | locus YLR027C, strain aat2, stronger effect = lower value 1.01 | locus YLR039C, strain RIC1, stronger effect = lower value 0.968 | locus YLR058C, strain SHM2, stronger effect = lower value 1.02 | locus YLR102C, strain apc9, stronger effect = lower value 1.01 | locus YLR221C, strain rsa3, stronger effect = lower value 1.01 | locus YLR258W, strain gsy2, stronger effect = lower value 1 | locus YLR262C, strain YPT6 (second series), stronger effect = lower value 0.895 | locus YLR262C, strain YPT6, stronger effect = lower value 0.952 | locus YLR268W, strain sec22, stronger effect = lower value 1 | locus YLR320W, strain mms22, stronger effect = lower value 0.965 | locus YLR330W, strain CHS5, stronger effect = lower value 1.03 | locus YLR342W, strain FKS1 (second series), stronger effect = lower value 1.03 | locus YLR342W, strain FKS1, stronger effect = lower value 1 | locus YLR357W, strain rsc2, stronger effect = lower value 0.978 | locus YLR370C, strain arc18, stronger effect = lower value 0.998 | locus YLR371W, strain rom2, stronger effect = lower value 1.01 | locus YLR384C, strain iki3, stronger effect = lower value 0.997 | locus YLR418C, strain cdc73, stronger effect = lower value 1.03 | locus YML016C, strain PPZ1, stronger effect = lower value 1.02 | locus YML032C, strain rad52, stronger effect = lower value 1 | locus YML120C, strain ndi1, stronger effect = lower value 1.01 | locus YML124C, strain tub3, stronger effect = lower value 1.02 | locus YMR058W, strain fet3, stronger effect = lower value 1.01 | locus YMR078C, strain ctf18, stronger effect = lower value 1.02 | locus YMR125W, strain sto1, stronger effect = lower value 1.01 | locus YMR129W, stronger effect = lower value 0.999 | locus YMR205C, strain PFK2, stronger effect = lower value 0.976 | locus YMR223W, strain ubp8, stronger effect = lower value 0.986 | locus YMR231W, strain pep5, stronger effect = lower value 0.999 | locus YMR307W, strain GAS1, stronger effect = lower value 1.2 | locus YNL067W, strain RPL9B, stronger effect = lower value 1.02 | locus YNL071W, strain lat1, stronger effect = lower value 1.01 | locus YNL209W, strain ssb2, stronger effect = lower value 1.01 | locus YNL233W, strain BNI4, stronger effect = lower value 1.03 | locus YNL248C, strain rpa49, stronger effect = lower value 0.995 | locus YNL250W, strain rad50, stronger effect = lower value 1.01 | locus YNL271C, strain bni1, stronger effect = lower value 1 | locus YNL298W, strain CLA4, stronger effect = lower value 0.991 | locus YNL307C, strain MCK1, stronger effect = lower value 1.02 | locus YNL322C, strain KRE1 (second series), stronger effect = lower value 0.996 | locus YNR049C, strain mso1, stronger effect = lower value 1 | locus YNR052C, strain pop2, stronger effect = lower value 0.971 | locus YOL012C, strain htz1 1.52 | locus YOL147C, strain pex11, stronger effect = lower value 1.01 | locus YOR001W, strain rrp6, stronger effect = lower value 1 | locus YOR061W, strain CKA2, stronger effect = lower value 1.02 | locus YOR069W, strain VPS5, stronger effect = lower value 1.02 | locus YOR070C, strain gyp1, stronger effect = lower value 1 | locus YOR080W, strain dia2, stronger effect = lower value 1 | locus YOR083W, strain WHI5, stronger effect = lower value 1.01 | locus YOR106W, strain vam3, stronger effect = lower value 0.995 | locus YOR136W, strain idh2, stronger effect = lower value 1 | locus YOR144C, strain elg1, stronger effect = lower value 1.01 | locus YOR184W, strain ser1, stronger effect = lower value 1 | locus YOR265W, strain rbl2, stronger effect = lower value 0.999 | locus YOR270C, strain vph1, stronger effect = lower value 1.04 | locus YOR290C, strain snf2, stronger effect = lower value 0.936 | locus YOR316C, strain cot1, stronger effect = lower value 1.01 | locus YPL051W, strain arl3, stronger effect = lower value 1.03 | locus YPL078C, strain atp4, stronger effect = lower value 1 | locus YPL106C, strain sse1, stronger effect = lower value 1.01 | locus YPL240C, strain hsp82, stronger effect = lower value 0.998 | locus YPR119W, strain clb2, stronger effect = lower value 1.02 | locus YPR141C, strain kar3, stronger effect = lower value 1.01 | locus YPR163C, strain tif3, stronger effect = lower value 1.01 | locus YPR167C, strain met16, stronger effect = lower value 1.01 | strain wtn01, stronger effect = lower value 0.991
